For assay [1], the system named is XIP peptide (Xip251-270) binding. Description: small-molecule binders of XIP peptide, primary screen, biochemical, small-molecule microarray, fluorescence 635/667 nm, 0.1 µg/mL protein (AID 1182). The note with it: fluorescent protein binding, 635 nm, higher = more signal, called active from +8 up or from −8 down.
Assay [2] has as its system XIP peptide (Xip251-270). The assay is described as follows: small-molecule binders of XIP peptide, primary screen, biochemical, small-molecule microarray, fluorescence 635/667 nm, 0.5 µg/mL protein (AID 1183). The note with it: small-molecule microarray binding, fluorescence 635 nm; higher = more signal.
The nature of assay [3]: Plasmodium falciparum growth inhibition, primary screen, strain 3D7, DAPI fluorescence, 100 nL (AID 1184).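 Note: parasites grown inside human red blood cells in medium with human serum.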 The note with it: P. falciparum 3D7 growth, 3 d, higher = more signal.
Assay [4] addresses Homeobox protein Hox-A13 (Mus musculus) (UniProt Q62424). The assay is described as follows: inhibitors of HoxA13-DNA binding, primary screen, biochemical, fluorescence polarization, labeled oligonucleotide (AID 1185). The conditions noted are these: 15 min, higher = more signal, called active from +8 up or from −8 down.
Assay [5] in a line: inhibitors of hydroxyurea-induced Chk1 phosphorylation, primary screen, imaging, HeLa, phospho-Chk1 antibody, percent positive cells (AID 1186). The conditions noted are these: hydroxyurea-induced phospho-Chk1 immunofluorescence imaging, higher = more signal.
Assay [6] can be described thus: inhibitors of hydroxyurea-induced Chk1 phosphorylation, primary screen, imaging, HeLa, phospho-Chk1 nuclear intensity (AID 1187). The conditions noted are these: hydroxyurea-induced phospho-Chk1 immunofluorescence imaging, higher = more signal.

The source made the active and inactive calls. Unless noted, the rule behind the calls is not given here.

Homeobox protein Hox-A13 (Mus musculus), sequence (Q62424 whole entry, looked up): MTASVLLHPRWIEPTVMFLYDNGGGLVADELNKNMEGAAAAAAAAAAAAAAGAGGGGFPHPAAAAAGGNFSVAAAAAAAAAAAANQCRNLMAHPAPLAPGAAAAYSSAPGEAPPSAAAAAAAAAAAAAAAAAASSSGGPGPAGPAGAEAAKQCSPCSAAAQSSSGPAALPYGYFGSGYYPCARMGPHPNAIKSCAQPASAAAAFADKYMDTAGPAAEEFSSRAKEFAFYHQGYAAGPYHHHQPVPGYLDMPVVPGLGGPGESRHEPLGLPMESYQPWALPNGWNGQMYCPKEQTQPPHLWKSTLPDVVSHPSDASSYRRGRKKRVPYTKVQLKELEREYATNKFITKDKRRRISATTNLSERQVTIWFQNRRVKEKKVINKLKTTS

In the case of `CC(C)N1C(=O)c2ccccc2[C@](C)(C(=O)NCCN2CCOCC2)[C@@H]1c1ccc(CO)cc1`, the composite z-score is 0.0317 (inactive) in assay [1] and -0.119 in assay [2]. Besides, the z-score in assay [3] was 0.437; in assay [4] it was -3.78 (inactive); in assay [5], -0.155 (inactive); in assay [6], -0.332 (inactive).

For `CCN(CC)c1ccc(N2CC=CC34O[C@@H]5C=CCCOC(=O)C5[C@H]3C(=O)N(CCCCCCO)[C@@H]4C2=O)cc1` (some centres not stated), the composite z-score in assay [1] was 0.0059 (inactive); in assay [2] it was 0.375. The z-score in assay [3] is -0.459; in assay [4], -5.73 (inactive); in assay [5], -0.43 (inactive); in assay [6] it was 0.419 (inactive).

For `C=CCOC(=O)[C@H]1[C@@H]2C(=O)O[C@@H](c3ccccc3)[C@@H](c3ccccc3)N2[C@@H](c2ccc(OCCOC(=O)[C@H]3C[C@H]4C(=O)N[C@@H](CCCCNC(C)=O)C(=O)N4[C@H]3c3cccc(OCCO)c3)cc2)[C@]12C(=O)Nc1ccccc12`, the composite z-score was 0.899 (inactive) in assay [1] and 0.528 in assay [2]. Also, the z-score in assay [3] was -1.69; in assay [4], -1.77 (inactive); in assay [5], -0.843 (inactive); in assay [6], -0.373 (inactive).

Consider `CO[C@H]1O[C@H](CO)[C@@H](OC(=O)Nc2ccc(Oc3ccccc3)cc2)[C@H](OC(=O)Nc2ccc3c(c2)OCO3)[C@H]1OC(=O)Nc1ccc2c(c1)OCO2`, for which the values for the composite z-score in assay [1] and in assay [2] were 0.69 (inactive) and 0.891, respectively. The z-score in assay [3] is -2.33; in assay [4], -5.25 (inactive); in assay [5] it was -0.334 (inactive); in assay [6], -0.152 (inactive).

On to `CN(C)C(=O)[C@]1(Cc2ccccc2N=[N+]=[N-])N=C(c2ccc(OCCCO)cc2)O[C@@H]1c1ccccc1N=[N+]=[N-]`, for which the results for the composite z-score in assay [1] and in assay [2] were 1.31 (inactive) and 0.799, respectively. The z-score in assay [3] is -2.22; in assay [4] it was -3.63 (inactive); in assay [5], -1.13 (inactive); in assay [6] it was -1.55 (inactive).

In the case of `COc1ccc([Si](C)(C)[C@@H]2[C@@H](CCO)O[C@]3(C(=O)N(Cc4ccc(N(C=O)c5ccccc5)cc4)c4ccccc43)[C@H]2C)cc1`, the composite z-score in assay [1] is -0.0075 (inactive); in assay [2] it was -0.0404. Further, the z-score in assay [3] is -2.7; in assay [4] it was -1.54 (inactive); in assay [5] it was -1.27 (inactive); in assay [6], -1.31 (inactive).

For `Cc1ccc(S[C@]2(C(=O)NCCCN(C)C)CC(=O)N(Cc3ccccc3C(F)(F)F)[C@@H]2c2ccc(CO)cc2)cc1`, the values for the composite z-score in assay [1] and in assay [2] were 0.0209 (inactive) and -0.328, respectively. Moreover, the z-score in assay [3] was -1.02; in assay [4] it was -1.25 (inactive); in assay [5], -0.0292 (inactive); in assay [6], 0.135 (inactive).

Regarding `CN(C)CCCC[C@@H]1NC(=O)[C@@H]2C[C@H](C(=O)NCCCCCCN)[C@H](c3cccc(OCCO)c3)N2C1=O`, the composite z-score in assay [1] is 1.57 (inactive); in assay [2], 0.919. Moreover, the z-score in assay [3] was 0.0561; in assay [4] it was -3.85 (inactive); in assay [5] it was -0.945 (inactive); in assay [6], -0.708 (inactive).

Take `O=C1N[C@@H](Cc2ccccc2)C(=O)N2[C@@H]1C[C@@H](C(=O)O)[C@H]2c1cccc(OCCO)c1`: the composite z-score in assay [1] is 0.779 (inactive); in assay [2] it was 0.465. In addition, the z-score was 0.193 in assay [3], -3.04 (inactive) in assay [4], -0.22 (inactive) in assay [5] and 0.101 (inactive) in assay [6].

For the compound `C=CCN1C(=O)[C@]2(O[C@H](CCn3cc([C@H](O)c4ccccc4)nn3)[C@@H]([Si](C)(C)c3ccc(OC)cc3)[C@@H]2C)c2ccccc21`, the values for the composite z-score in assay [1] and in assay [2] were 0.507 (inactive) and -0.579, respectively. Moreover, the z-score in assay [3] was -1.69; in assay [4], -5.68 (inactive); in assay [5], -0.831 (inactive); in assay [6], -0.475 (inactive).

In the case of `Cc1ccc(S[C@]2(C(=O)O)CC(=O)N(C(C)C)[C@@H]2c2ccc(CO)cc2I)cc1`, the composite z-score was 0.534 (inactive) in assay [1] and 0.837 in assay [2]. For the same compound, the z-score is 0.14 in assay [3], -3.85 (inactive) in assay [4], -0.366 (inactive) in assay [5] and 0.0562 (inactive) in assay [6].

With `COC(=O)[C@H](Cc1ccccc1)N[C@@H](/C=C/C1CC1)[C@H](O)Cc1ccccc1`, the composite z-score in assay [1] was -0.207 (inactive); in assay [2], -0.432. Besides, the z-score in assay [3] was -0.986; in assay [4], -5.71 (inactive); in assay [5], -0.157 (inactive); in assay [6], -0.295 (inactive).

Take `C=CCC(OC(C)=O)[C@@H]1[C@@H](N(Cc2ccc(-c3ccccc3)cc2)C(=O)c2cccc3ccccc23)c2cc(OCCCO)ccc2N1C(=O)c1ccc(-c2ccccc2)cc1` (some centres not stated): the composite z-score is -0.299 (inactive) in assay [1] and -0.321 in assay [2]. Besides, the z-score in assay [3] is -2.81; in assay [4], -1.22 (inactive); in assay [5], -0.627 (inactive); in assay [6], -0.234 (inactive).

Regarding `O=C1C[C@@](C(=O)NCCN2CCOCC2)(c2ccc([N+](=O)[O-])cc2)[C@@H](c2ccc(CO)cc2I)N1CC12CC3CC(CC(C3)C1)C2`, the figures for the composite z-score in assay [1] and in assay [2] were 0.634 (inactive) and 0.761, respectively. Moreover, the z-score was -2.04 in assay [3], -3.99 (inactive) in assay [4], -0.894 (inactive) in assay [5] and -1.24 (inactive) in assay [6].

In the case of `COc1ccccc1CN1C(=O)c2ccccc2[C@@]2(Cc3ccccc3N(CC(C)C)C2=O)[C@@H]1c1ccc(CO)cc1`, the composite z-score was -0.25 (inactive) in assay [1] and 0.607 in assay [2]. Also, the z-score in assay [3] is -0.422; in assay [4], -0.795 (inactive); in assay [5], -0.132 (inactive); in assay [6], -0.425 (inactive).

As to `COc1ccc(C(O)C2C=CC3C(=O)N(Cc4ccccc4)C(=O)C3N2n2cnnc2)cc1OCc1ccccc1` (configuration not stated), the composite z-score was 0.442 (inactive) in assay [1] and 0.159 in assay [2]. The z-score in assay [3] is -0.951; in assay [4], -2.23 (inactive); in assay [5] it was -0.537 (inactive); in assay [6], -0.462 (inactive).

In the case of `C=CC[C@@]12N=C(c3ccc(OCCCO)cc3)O[C@@H]1c1ccccc1N(C)C2=O`, the composite z-score in assay [1] was 0.535 (inactive); in assay [2] it was 0.759. In addition, the z-score in assay [3] is -1.9; in assay [4] it was -4.57 (inactive); in assay [5], 0.221 (inactive); in assay [6], 0.444 (inactive).
